Tested on: HCoV-OC43
Design: species or system RD
Details: 24 h, 10 µM; inhibitor

Row | Structure (SMILES) | OC43 Inhibition rate
1 | CC1=C[C@]23C(=O)[C@@H](C=C(COC(=O)c4ccccc4)[C@@H](O)[C@]2(O)[C@H]1OC(=O)c1ccccc1)[C@H]1[C@@H](C[C@H]3C)C1(C)C [Ingenol 3,20-dibenzoate, ingenol 3,20-dibenzoate] | 82.9
2 | C=C1C(=O)O[C@@H]2[C@H]3O[C@]3(C)CC/C=C(\C)CC[C@@H]12 [Parthenolide] | 36.9
3 | Cc1c([C@H](C)[C@@H]2NC[C@@H](C)C[C@H]2O)ccc2c1C[C@H]1[C@H]2CC=C2C[C@@H](O)CC[C@@]21C [Veratramine, veratramine] | 77.2

— PMC12431657, “Discovery and mechanistic insights of dibenzoylmethane as a broad spectrum inhibitor of coronavirus” (PLOS Pathogens, 2025)
